# Laboratory results taken from PubChem BioAssay (NCATS).
# Values joined by “and” are separate entries in the source; they are usually repeats but may differ in a detail not shown here. Equal values may be shown once. A number with no mark means an inactive call. Inconclusive results are not listed. Where a call stands in place of a potency, no number is given. Active and inactive are the calls of the source. Unless noted, calls come from the whole dose curve.
# Experiments:
# [1] = molecular target: Estrogen receptor (Homo sapiens) (UniProt P03372); assay: qHTS assay for small molecule agonists of estrogen receptor alpha signaling (AID 588514); details: ER-alpha-UAS-bla HEK293, beta-lactamase ratio, 18 h, percent of full estradiol response, vehicle zero; series mostly up to 76.8 µM; note: nearly all actives have a fitted effect of over 70% in size
# Summary of the method: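 EC50 and efficacy came from Hill fits of beta-lactamase reporter signal (CCF4 dye, 2 h at room temperature) scaled between DMSO and 20 nM 17-beta-estradiol. Agonist mode: HEK293 ER-alpha-UAS-bla cells in charcoal/dextran-stripped serum medium, 18 h compound exposure at 37 C.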
# [2] = molecular target: Glucocorticoid receptor (Homo sapiens) (UniProt P04150); assay: qHTS assay for small molecule agonists of glucocorticoid receptor signaling (AID 588532; active = well fitted curve in the direction sought with a large enough effect in the signal ratio, with a control signal flat; the % refers to the signal ratio); details: HeLa MMTV-bla, beta-lactamase ratio, agonist, 18 h; stronger effect = higher value; percent of dexamethasone control, DMSO zero
# Summary of the method: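 Using MMTV-bla HeLa cells in medium with 1% stripped FBS and 25 mM HEPES, compounds were titrated and incubated overnight-length (18 h). Beta-lactamase cleavage of CCF4 was quantified by dual-emission fluorescence.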
# [3] = molecular target: Ubiquitin carboxyl-terminal hydrolase 1 (Homo sapiens) (UniProt O94782); assay: Inhibitors of USP1/UAF1: Pilot qHTS (AID 504865; active = well fitted inhibition curve with a large enough effect; note: nearly all actives have a fitted effect of over 35% in size; note: potency is the fitted concentration of half-maximal effect); details: purified USP1/UAF1, Ub-rhodamine cleavage fluorescence; series mostly up to 114 µM
# Summary of the method: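 Kinetic fluorescence assay: 1nM USP1/UAF1, 15 min compound preincubation, then 150nM Ub-Rho; 480/540 nm.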
# [4] = molecular target: Bile acid receptor (Homo sapiens) (UniProt Q96RI1); assay: qHTS assay for small molecule antagonists of farnesoid X receptor signaling (AID 588526); details: HEK293T FXR-UAS-bla, beta-lactamase ratio, antagonist mode; series mostly up to 76.7 µM
# Summary of the method: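 Beta-lactamase reporter antagonist mode: HEK293T FXR-UAS-bla cells, titrated compound, CDCA stimulation, 16 h 37 C, CCF4 dye 2 h RT. Data normalized to CDCA 50 uM and DMSO; Hill-fit IC50.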
# [5] = molecular target: DNA dC->dU-editing enzyme APOBEC-3G (Homo sapiens) (UniProt Q9HC16); assay: qHTS for inhibitors of Vif-A3G interactions: Validation (AID 588379; active = well fitted inhibition curve with a large enough effect); details: Vif-A3G protein interaction assay; series mostly up to 46.1 µM
# Summary of the method: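 Yellow fluorescence (Ex 488, Em 500-530) of Vif-coexpressing HeLa A3G-eYFP cells, scanned by Acumen cytometer, reports blocked A3G degradation. Cells plated at 700/well overnight at 37 deg C before compound addition, then a further overnight compound incubation at 37 deg C.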
# [6] = molecular target: Estrogen receptor (Homo sapiens) (UniProt P03372); assay: qHTS assay for small molecule antagonists of estrogen receptor alpha signaling (AID 588513; active = well fitted curve in the direction sought with a large enough effect in the signal ratio, with a control signal flat, not every such curve was filed as active; the % refers to the signal ratio); details: ER-alpha-UAS-bla HEK293, beta-lactamase ratio, antagonist mode; series mostly up to 76.9 µM
# Summary of the method: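 Cells were plated at 5000/well and incubated 4 h at 37 C. Compounds were added as 1:2 dilution series, duplicates. 17-beta-estradiol (0.5nM final) was added for 18 h before CCF4 detection.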
# [7] = molecular target: Androgen receptor (Homo sapiens) (UniProt P10275); assay: qHTS assay for small molecule antagonists of androgen receptor signaling (AID 588516; active = well fitted curve in the direction sought with a large enough effect in the signal ratio, with a control signal flat, not every such curve was filed as active; the % refers to the signal ratio); details: AR-UAS-bla HEK293, beta-lactamase ratio, antagonist mode, 16 h; series mostly up to 76.8 µM
# Summary of the method: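 Antagonist-mode qHTS: inhibition of R1881 (10 nM)-driven beta-lactamase expression in GripTite HEK 293 cells is measured after 16 h; values are Hill-derived IC50s normalized between R1881 and DMSO wells.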
# [8] = molecular target: Androgen receptor (Homo sapiens) (UniProt P10275); assay: qHTS assay for small molecule agonists of androgen receptor signaling (AID 588515; active = well fitted curve in the direction sought with a large enough effect in the signal ratio, with a control signal flat; the % refers to the signal ratio); details: AR-UAS-bla HEK293, beta-lactamase ratio, agonist 16 h; stronger effect = higher value
# Summary of the method: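 Stimulation of an AR-responsive β-lactamase reporter in GripTite HEK293 cells was measured after 16 h compound exposure at 37 °C, via CCF4 fluorescence after 2 h RT. EC50 from Hill fits, normalized to R1881 at 30 nM.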
# Androgen receptor (Homo sapiens), sequence (P10275 whole entry, looked up): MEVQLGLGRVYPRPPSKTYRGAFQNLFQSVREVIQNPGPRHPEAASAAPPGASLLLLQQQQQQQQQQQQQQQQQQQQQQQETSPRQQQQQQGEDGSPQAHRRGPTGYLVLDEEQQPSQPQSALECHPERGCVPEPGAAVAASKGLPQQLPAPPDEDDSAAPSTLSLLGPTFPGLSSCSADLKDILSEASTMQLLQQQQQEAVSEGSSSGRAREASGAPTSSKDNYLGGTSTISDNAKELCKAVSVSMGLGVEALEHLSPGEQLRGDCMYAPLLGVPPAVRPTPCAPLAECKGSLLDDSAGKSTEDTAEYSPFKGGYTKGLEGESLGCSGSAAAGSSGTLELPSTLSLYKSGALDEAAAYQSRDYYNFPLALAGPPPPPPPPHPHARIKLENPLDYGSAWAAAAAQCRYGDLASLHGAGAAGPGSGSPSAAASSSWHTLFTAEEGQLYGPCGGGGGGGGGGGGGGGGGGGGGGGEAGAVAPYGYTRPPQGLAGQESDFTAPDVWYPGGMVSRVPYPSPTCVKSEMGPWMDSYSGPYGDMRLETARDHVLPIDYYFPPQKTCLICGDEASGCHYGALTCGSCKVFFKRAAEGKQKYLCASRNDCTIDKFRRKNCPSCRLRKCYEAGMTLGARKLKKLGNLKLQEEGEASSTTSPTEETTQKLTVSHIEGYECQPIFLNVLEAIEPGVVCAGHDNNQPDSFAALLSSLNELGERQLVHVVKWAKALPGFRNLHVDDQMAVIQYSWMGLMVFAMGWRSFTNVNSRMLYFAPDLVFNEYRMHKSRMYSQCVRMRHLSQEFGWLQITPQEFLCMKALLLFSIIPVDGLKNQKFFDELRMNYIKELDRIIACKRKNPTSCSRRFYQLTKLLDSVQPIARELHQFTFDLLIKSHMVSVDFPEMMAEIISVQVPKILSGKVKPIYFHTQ
# Bile acid receptor (Homo sapiens), sequence (Q96RI1 whole entry, looked up): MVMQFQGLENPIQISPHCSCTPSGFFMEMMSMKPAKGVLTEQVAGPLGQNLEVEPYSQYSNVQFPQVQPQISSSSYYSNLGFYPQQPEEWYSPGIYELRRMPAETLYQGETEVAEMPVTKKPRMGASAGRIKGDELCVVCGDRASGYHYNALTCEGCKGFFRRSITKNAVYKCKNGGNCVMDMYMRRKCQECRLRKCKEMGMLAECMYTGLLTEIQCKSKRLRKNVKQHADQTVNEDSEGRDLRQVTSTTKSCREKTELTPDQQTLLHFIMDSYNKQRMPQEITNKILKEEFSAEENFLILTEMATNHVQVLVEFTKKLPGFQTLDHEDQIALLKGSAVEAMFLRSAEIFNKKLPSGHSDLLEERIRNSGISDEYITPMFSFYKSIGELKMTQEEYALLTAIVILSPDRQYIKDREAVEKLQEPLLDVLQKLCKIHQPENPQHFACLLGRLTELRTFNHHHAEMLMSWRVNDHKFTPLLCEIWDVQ
# Glucocorticoid receptor (Homo sapiens), sequence (P04150 whole entry, looked up): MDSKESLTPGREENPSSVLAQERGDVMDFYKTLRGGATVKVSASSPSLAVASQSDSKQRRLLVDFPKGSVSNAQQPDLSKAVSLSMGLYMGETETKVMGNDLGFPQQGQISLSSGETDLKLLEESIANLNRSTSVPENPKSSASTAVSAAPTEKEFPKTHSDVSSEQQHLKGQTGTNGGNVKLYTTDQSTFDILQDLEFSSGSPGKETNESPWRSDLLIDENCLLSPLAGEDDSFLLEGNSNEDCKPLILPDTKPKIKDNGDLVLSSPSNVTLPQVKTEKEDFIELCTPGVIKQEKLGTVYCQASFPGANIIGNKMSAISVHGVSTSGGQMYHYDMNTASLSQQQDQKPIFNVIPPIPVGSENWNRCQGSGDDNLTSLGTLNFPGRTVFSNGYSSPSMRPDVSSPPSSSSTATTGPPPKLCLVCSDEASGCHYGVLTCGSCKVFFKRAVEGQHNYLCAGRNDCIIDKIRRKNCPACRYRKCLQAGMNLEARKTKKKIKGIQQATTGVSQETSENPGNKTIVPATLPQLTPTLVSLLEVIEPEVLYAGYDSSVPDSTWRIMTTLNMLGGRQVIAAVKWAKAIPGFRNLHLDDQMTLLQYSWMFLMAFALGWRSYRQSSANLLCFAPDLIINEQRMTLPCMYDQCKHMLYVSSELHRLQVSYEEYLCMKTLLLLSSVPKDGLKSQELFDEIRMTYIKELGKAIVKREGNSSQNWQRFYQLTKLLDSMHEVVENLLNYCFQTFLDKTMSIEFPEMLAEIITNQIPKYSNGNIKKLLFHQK
# Estrogen receptor (Homo sapiens), sequence (P03372 whole entry, looked up): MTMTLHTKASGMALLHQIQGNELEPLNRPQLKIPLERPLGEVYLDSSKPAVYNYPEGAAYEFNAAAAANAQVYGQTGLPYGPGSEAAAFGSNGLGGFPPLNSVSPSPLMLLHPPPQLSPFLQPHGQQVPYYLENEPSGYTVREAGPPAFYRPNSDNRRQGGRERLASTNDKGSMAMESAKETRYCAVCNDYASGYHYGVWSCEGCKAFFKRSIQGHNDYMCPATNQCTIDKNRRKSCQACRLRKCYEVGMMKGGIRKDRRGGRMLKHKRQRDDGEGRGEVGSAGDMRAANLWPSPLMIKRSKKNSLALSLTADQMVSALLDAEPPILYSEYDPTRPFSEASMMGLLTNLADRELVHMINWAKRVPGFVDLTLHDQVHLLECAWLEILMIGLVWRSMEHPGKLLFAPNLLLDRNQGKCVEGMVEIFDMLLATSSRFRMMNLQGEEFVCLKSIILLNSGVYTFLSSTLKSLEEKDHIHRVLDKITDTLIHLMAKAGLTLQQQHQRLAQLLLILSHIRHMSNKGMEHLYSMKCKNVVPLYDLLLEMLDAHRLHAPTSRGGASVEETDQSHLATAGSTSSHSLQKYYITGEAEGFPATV
# Ubiquitin carboxyl-terminal hydrolase 1 (Homo sapiens), sequence (O94782 whole entry, looked up): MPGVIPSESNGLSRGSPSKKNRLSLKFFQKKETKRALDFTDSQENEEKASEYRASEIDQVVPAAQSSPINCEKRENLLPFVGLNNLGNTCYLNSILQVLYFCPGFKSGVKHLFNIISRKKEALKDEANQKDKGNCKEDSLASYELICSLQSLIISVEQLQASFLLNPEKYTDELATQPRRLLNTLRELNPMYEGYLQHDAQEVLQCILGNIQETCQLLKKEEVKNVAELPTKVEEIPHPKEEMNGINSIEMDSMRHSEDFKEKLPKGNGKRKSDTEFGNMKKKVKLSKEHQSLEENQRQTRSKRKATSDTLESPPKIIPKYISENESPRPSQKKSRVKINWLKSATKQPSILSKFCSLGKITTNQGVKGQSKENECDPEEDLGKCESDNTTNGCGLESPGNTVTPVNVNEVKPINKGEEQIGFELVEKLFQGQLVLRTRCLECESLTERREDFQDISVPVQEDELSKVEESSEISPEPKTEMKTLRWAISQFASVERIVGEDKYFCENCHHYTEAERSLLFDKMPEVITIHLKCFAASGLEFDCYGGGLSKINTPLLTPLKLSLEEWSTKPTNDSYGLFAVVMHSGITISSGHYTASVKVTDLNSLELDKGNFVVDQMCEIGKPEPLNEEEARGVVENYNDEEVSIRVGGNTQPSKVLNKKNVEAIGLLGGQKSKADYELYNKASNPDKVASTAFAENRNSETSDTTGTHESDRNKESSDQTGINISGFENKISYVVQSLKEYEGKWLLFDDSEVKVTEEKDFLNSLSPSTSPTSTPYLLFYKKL
# DNA dC->dU-editing enzyme APOBEC-3G (Homo sapiens), sequence (Q9HC16 whole entry, looked up): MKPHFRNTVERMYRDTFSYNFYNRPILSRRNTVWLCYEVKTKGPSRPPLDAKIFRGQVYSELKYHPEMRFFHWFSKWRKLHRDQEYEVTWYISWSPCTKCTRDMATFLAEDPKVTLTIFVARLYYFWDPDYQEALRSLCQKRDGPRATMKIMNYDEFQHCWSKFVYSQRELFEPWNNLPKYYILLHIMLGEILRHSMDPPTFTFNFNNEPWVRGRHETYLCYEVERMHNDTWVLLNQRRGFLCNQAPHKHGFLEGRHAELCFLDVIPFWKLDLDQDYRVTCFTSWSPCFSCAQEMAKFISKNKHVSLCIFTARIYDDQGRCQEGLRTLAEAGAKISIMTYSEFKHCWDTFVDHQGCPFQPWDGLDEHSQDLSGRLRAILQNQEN
compound,measurement,setting,value
O=C(Nc1ccc(Cl)cc1)Nc1ccc(Cl)c(Cl)c1,outcome,[1],inactive
same,activation,[2],4.25%
CCCCCCCCCCCCCCCC[n+]1ccccc1,activation,[2],4.95%
COC(=O)c1c(Cl)c(Cl)c(C(=O)OC)c(Cl)c1Cl,Potency,[3],inactive
same,outcome,[1],inactive
same,outcome,[4],inactive
same,activation,[2],-1.01%
CCCCCCCCCCCCCCCC[N+](C)(C)Cc1ccccc1,Potency,[3],50.1 µM (active)
COc1cc(C=O)ccc1O,Potency,[3],inactive
same,outcome,[5],inactive
same,outcome,[6],inactive
same,outcome,[1],inactive
same,outcome,[7],inactive
same,outcome,[4],inactive
c1ccc2occc2c1,outcome,[4],inactive
CC(C)(C)c1ccc(O)c(O)c1,outcome,[4],inactive
same,activation,[2],27.4% and -11.3%
O=C(c1ccccc1)c1ccccc1,activation,[8],19.2% and -0.683%
same,outcome,[7],inactive
same,outcome,[4],inactive
same,activation,[2],-1.61% and 0.77%
OC(CCCN1CCCCC1)(c1ccccc1)c1ccccc1,Potency,[3],inactive
Cc1ccc(O)cc1,Potency,[3],inactive
same,outcome,[4],inactive
same,activation,[2],-6.73%
Cc1ncc(CO)c(CO)c1O,Potency,[3],inactive
same,outcome,[4],inactive
Nc1cccc2c(N)cccc12,outcome,[1],inactive
same,activation,[8],-5.98% and -0.762%
same,outcome,[4],inactive
Nc1ccc(O)cc1,outcome,[6],inactive
same,outcome,[4],inactive
same,activation,[2],1.91%
C1N2CN3CN1CN(C2)C3,Potency,[3],inactive
O=C(Oc1ccccc1)c1cccc(C(=O)Oc2ccccc2)c1,outcome,[4],inactive
same,activation,[2],-8.17%
Cc1ccc2c(Cl)cc(Cl)c(O)c2n1,Potency,[3],inactive
C1=CC2C3C=CC(C3)C2C1 (stereo not given),activation,[2],-4.75%
NCC(=O)O,Potency,[3],inactive
same,outcome,[5],inactive
